# PubChem BioAssay (EPA / NIEHS)
# Inconclusive results are not listed. Active and inactive are the calls of the source. How the source made its calls, unless noted: active means hit-call score of the fitted dose curve at least 0.9, where 1 is the maximum; inconclusive means response in the unintended direction; inactive means score below 0.9.
# How the values were obtained:
# [1] = tested on: Sodium/Iodide Symporter (NIS), SLC5A5 (gene 6528); experiment: CPHEA_Stoker_NIS_Inhibition_RAIU: CPHEA's Radioactive Iodide Uptake (RAIU) Assay for Sodium/Iodide Symporter (NIS) Inhibition, Stoker and Laws Labs (AID 2283841)
# In short: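 HEK293T cells stably expressing human NIS (hNIS-HEK293T-EPA) were exposed to test chemicals at 0.001–100uM (0.5% final DMSO) with 125I at a final 329pM in HBSS/10mM HEPES pH 7.4. After 2 hours at room temperature and ice-cold washes, intracellular 125I was counted as CPM and normalized to DMSO wells.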
# [2] = CPHEA_Stoker_NIS_Cytotoxicity: Cytotoxicity Assessment for CPHEA's Radioactive Iodide Uptake (RAIU) Assay for Sodium/Iodide Symporter (NIS) Inhibition, Stoker and Laws Labs (AID 2283897);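 on AC50: active means loss of ATP signal versus DMSO meaning cytotoxicity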
# In short: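 hNIS-HEK293T-EPA human kidney cells were exposed for 2 hours at room temperature to test chemicals (0.001–100uM, 0.5% final DMSO) in HEPES-buffered HBSS, pH 7.4. Viability was read as ATP content by luciferase bioluminescence, loss of signal versus DMSO.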
# PGR (gene 5241) [3] = target: PGR (gene 5241) (UniProt P06401); experiment: TOX21_PR_BLA_Followup_Agonist_ratio: Tox21 HEK293 Progesterone Receptor (PR) Agonism Beta-lactamase Follow-Up Assay, Ratio (AID 2283933)
# Chain of PGR (gene 5241) (P06401 whole entry, looked up): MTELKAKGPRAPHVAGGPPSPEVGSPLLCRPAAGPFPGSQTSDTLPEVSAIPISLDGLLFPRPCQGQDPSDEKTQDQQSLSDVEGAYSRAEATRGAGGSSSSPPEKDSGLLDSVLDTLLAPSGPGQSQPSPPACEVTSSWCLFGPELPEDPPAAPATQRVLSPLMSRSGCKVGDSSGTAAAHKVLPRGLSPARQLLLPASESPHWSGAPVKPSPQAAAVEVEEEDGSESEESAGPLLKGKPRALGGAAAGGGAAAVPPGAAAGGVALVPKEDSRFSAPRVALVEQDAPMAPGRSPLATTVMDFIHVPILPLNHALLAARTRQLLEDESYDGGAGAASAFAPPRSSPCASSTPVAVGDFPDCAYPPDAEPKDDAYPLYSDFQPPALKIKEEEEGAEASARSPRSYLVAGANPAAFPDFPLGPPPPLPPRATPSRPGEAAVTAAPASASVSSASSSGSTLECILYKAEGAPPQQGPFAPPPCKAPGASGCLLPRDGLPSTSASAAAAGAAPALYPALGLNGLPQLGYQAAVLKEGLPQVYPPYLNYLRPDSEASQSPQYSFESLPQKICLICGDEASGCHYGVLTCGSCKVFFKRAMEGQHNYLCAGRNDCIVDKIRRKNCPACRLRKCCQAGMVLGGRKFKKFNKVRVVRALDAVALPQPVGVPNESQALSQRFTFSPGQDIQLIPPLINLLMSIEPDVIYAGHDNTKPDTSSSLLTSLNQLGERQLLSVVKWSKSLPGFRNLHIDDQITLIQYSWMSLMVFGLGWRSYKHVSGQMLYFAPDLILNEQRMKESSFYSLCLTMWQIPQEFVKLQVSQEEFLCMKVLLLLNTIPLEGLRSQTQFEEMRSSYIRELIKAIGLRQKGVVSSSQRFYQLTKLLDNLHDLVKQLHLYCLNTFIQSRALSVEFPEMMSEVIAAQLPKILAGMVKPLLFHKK
# In short: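 PR-UAS-bla HEK293T cells in medium with 2% charcoal-stripped FBS were dosed after 6 h plating and incubated 16 h at 37C. LiveBLAzer FRET substrate was added for 2 h at room temperature. Cleaved/uncleaved substrate ratio fitted against DMSO; CellTiter-Glo viability run in the same wells.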
# PGR (gene 5241) [4] = target: PGR (gene 5241) (UniProt P06401); experiment: TOX21_PR_BLA_Followup_Antagonist_ratio: Tox21 HEK293 Progesterone Receptor (PR) Antagonism Beta-lactamase Follow-Up Assay, Ratio (AID 2283934)
# In short: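 PR-UAS-bla HEK293T cells, 3,000/well in 2% charcoal-stripped FBS, given compound plus 1nM R5020 agonist for 16 hr at 37C. Beta-lactamase FRET substrate 2 hours, ratio cleaved/uncleaved fluorescence; viability by CellTiter-Glo in same wells.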
# [5] = TOX21_PR_BLA_Followup_Agonist_viability: Viability Assessment in the Tox21 HEK293 Progesterone Receptor (PR) Agonism Beta-lactamase Follow-Up Assay (AID 2283935);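 further: signal loss means lower viability so actives are cytotoxic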
# In short: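 PR-UAS-bla HEK293T cells in 2% charcoal-stripped FBS medium, plated 6 hr before compound addition, exposed 16 hr at 37C. Viability read by CellTiter-Glo ATP luminescence after 30 min at room temperature, in the same wells as the beta-lactamase readout.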
# [6] = TOX21_PR_BLA_Followup_Antagonist_viability: Viability Assessment in the Tox21 HEK293 Progesterone Receptor (PR) Antagonism Beta-lactamase Follow-Up Assay (AID 2283936);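 further: hits lower the luminescence signal meaning cytotoxicity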
# In short: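 PR-UAS-bla HEK293T cells (3,000/well, 2% charcoal-stripped FBS) given compound plus R5020 agonist, 16 h at 37C. CellTiter-Glo added after bla read, 30 min at room temperature; luminescence loss indicates cytotoxicity.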
# PGR (gene 5241) [7] = target: PGR (gene 5241) (UniProt P06401); experiment: TOX21_PR_LUC_Followup_Agonist: Tox21 HEK293 Progesterone Receptor (PR) Agonism Luciferase Follow-Up Assay (AID 2283937; active means hit-call score of the fitted dose curve at least 0.9, where 1 is the maximum; inactive means score below 0.9)
# In short: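 HEK293-PR-A-luc cells, conditioned 5 days in 10% charcoal-stripped FBS medium, seeded 3,000/well for 5 h, then compound-treated 16 h at 37C. ONE-Glo luminescence read after 30 min at room temperature; gain of signal versus DMSO.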
# PGR (gene 5241) [8] = target: PGR (gene 5241) (UniProt P06401); experiment: TOX21_PR_LUC_Followup_Antagonist: Tox21 HEK293 Progesterone Receptor (PR) Antagonism Luciferase Follow-Up Assay (AID 2283938);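 further: curve fitted upward as signal gain over DMSO baseline despite antagonist label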
# In short: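 HEK293-PR-A-luc cells were precultured 5 days in medium with 10% charcoal-stripped FBS, seeded 3,000/well, then exposed to compounds in DMSO for 16 h at 37C. Luciferase was read by ONE-Glo luminescence after 30 min at room temperature.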
# [9] = target: Thyroid hormone receptor alpha (Rattus norvegicus) + Thyroid hormone receptor beta (Rattus norvegicus) (UniProt P18113+P63059); experiment: TOX21_TR_LUC_GH3_Agonist_Followup: Tox21 GH3 Thyroid Hormone Receptor Agonism Luciferase Follow-Up Assay (AID 2283939)
# Chain of Thyroid hormone receptor alpha (Rattus norvegicus) + Thyroid hormone receptor beta (Rattus norvegicus) (P63059 whole entry, looked up): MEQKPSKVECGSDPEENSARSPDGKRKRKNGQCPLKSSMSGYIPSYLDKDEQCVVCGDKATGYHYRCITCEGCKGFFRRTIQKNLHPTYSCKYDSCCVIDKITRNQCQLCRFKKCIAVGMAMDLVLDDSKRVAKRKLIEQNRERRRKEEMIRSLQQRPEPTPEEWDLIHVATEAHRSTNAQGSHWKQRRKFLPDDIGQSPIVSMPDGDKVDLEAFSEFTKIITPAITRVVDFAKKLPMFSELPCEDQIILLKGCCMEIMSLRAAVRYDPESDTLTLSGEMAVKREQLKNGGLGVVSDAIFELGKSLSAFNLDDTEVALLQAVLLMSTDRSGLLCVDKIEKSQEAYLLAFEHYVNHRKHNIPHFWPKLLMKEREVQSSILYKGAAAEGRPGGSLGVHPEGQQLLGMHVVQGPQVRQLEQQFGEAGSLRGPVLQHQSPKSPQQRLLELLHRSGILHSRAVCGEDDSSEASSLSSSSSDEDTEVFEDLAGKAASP
# Chain of Thyroid hormone receptor alpha (Rattus norvegicus) + Thyroid hormone receptor beta (Rattus norvegicus) (P18113 whole entry, looked up): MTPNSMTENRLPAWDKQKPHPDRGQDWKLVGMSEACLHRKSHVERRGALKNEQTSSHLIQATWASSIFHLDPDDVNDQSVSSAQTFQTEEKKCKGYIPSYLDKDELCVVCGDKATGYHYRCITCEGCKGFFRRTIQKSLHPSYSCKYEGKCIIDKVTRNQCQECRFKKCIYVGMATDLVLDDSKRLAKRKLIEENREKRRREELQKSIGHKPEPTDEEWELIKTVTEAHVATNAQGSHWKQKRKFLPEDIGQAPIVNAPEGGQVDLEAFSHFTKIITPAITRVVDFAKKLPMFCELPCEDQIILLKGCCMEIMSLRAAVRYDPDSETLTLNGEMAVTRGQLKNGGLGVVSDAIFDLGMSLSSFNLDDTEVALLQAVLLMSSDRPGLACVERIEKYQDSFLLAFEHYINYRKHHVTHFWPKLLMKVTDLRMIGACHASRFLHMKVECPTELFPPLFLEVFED
# In short: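 Rat GH3 cells (1,500/well) in serum-free assay medium, treated with 15-point series, 92 uM to 5 nM final, for 24 h at 37C. Luciferase via ONE-Glo luminescence; gain of signal fitted against DMSO, T3 positive control.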
structure (smiles),measurement,setting,value
O=C(OCCOCCOC(=O)c1ccccc1)c1ccccc1,outcome,[1],inactive
same,outcome,[2],inactive
CCC(=C(c1ccc(O)cc1)c1ccc(OCCN(C)C)cc1)c1ccccc1,outcome,[1],inactive
same,outcome,[2],inactive
CC1=C(/C=C/C(C)=C/C=C/C(C)=C/C(=O)O)C(C)(C)CCC1,outcome,[1],inactive
same,outcome,[2],inactive
CN1CCN(c2ccccc2/C=C2\SCCN(c3ccc(Cl)c(Cl)c3)C2=O)CC1,outcome,[2],inactive
OCCC(F)(F)C(F)(F)C(F)(F)C(F)(F)C(F)(F)C(F)(F)F,outcome,[1],inactive
CC#C[C@]1(O)CC[C@H]2[C@@H]3CCC4=CC(=O)CCC4=C3[C@@H](c3ccc(N(C)C)cc3)C[C@@]21C,outcome,[2],inactive
CCc1ccc(CCOc2ccc(CC3SC(=O)NC3=O)cc2)nc1 (configuration not stated),outcome,[1],inactive
same,outcome,[2],inactive
Oc1cc2ccccc2c2ccccc12,outcome,[1],inactive
same,outcome,[2],inactive
CC(C)(C)c1ccc(O)c(C(C)(C)C)c1,AC50,[1],50 µM (active)
same,AC50,[2],9.92 µM (active)
c1ccc2c(c1)ccc1ccccc12,outcome,[2],inactive
NC(=O)N1C(=O)C(C(=O)c2cc(Cl)cs2)c2cc(F)c(Cl)cc21 (configuration not stated),outcome,[1],inactive
same,outcome,[2],inactive
Cc1oc(-c2ccccc2)nc1CCOc1ccc(C[C@H](Nc2ccccc2C(=O)c2ccccc2)C(=O)O)cc1,AC50,[1],42.5 µM (active)
same,AC50,[2],9.21 µM (active)
CC[C@H](c1ccc(O)cc1)[C@@H](CC)c1ccc(O)cc1,AC50,[1],50 µM (active)
same,AC50,[2],9.92 µM (active)
same,outcome,PGR (gene 5241) [3],inactive
same,AC50,PGR (gene 5241) [4],9.17 µM (active)
same,outcome,[5],inactive
same,outcome,[6],inactive
same,outcome,PGR (gene 5241) [7],inactive
same,AC50,PGR (gene 5241) [8],16.2 µM (active)
C[C@@H]1C[C@H]2[C@@H]3CCC4=CC(=O)C=C[C@]4(C)[C@@]3(F)[C@@H](O)C[C@]2(C)[C@@]1(O)C(=O)COP(=O)(O)O,outcome,PGR (gene 5241) [4],inactive
same,outcome,[5],inactive
same,outcome,[6],inactive
CC(C)(C)c1cc(C(C)(C)C)c(O)c(C(C)(C)C)c1,outcome,[9],inactive
CC(C)(C)c1cccc(C(C)(C)C)c1O,outcome,[2],inactive
O=C(O)Cc1cc(I)c(Oc2cc(I)c(O)c(I)c2)c(I)c1,outcome,[1],inactive
same,outcome,[2],inactive
same,AC50,[9],0.00668 µM (active)
ClC1=C(Cl)C(Cl)(Cl)C(Cl)=C1Cl,AC50,[1],19.1 µM (active)
same,outcome,[2],inactive
CCCCCCCCCCCCN1CCCC1=O,outcome,[1],inactive
same,outcome,[2],inactive
CCCCCCCCCCCCCC[N+](C)(C)C,AC50,[1],19.2 µM (active)
same,outcome,[2],inactive
